# Assay results as given in PubChem BioAssay AID2284354 (EPA ToxCast).
# Records with an inconclusive call do not appear. Activity calls are given as the source filed them. How the source made its calls: active means hit-call score of the fitted dose curve at least 0.9, where 1 is the maximum; inconclusive means response in the unintended direction; inactive means score below 0.9.
# Molecular target: human Retinoid X Receptor beta (RXRb), RXRB (gene 6257) (UniProt P28702)
# Test: ATG_hRXRb_EcoTox2: Attagene TRANS-FACTORIAL EcoTox-2 HepG2 Assay for human Retinoid X Receptor beta (RXRb)
# Experimental: ATG_EcoTox2 is a cell-based, multiplexed assay created by modifying the existing Attagene TRANS-FACTORIAL system to include a panel of nuclear receptors from some or all the following species: human (Homo sapiens), african clawed frog (Xenopus laevis), rainbow trout (Oncorhynchus mykiss), japanese medaka (Oryzias latipes), and zebrafish (Danio rerio). The ECOTOX2-FACTORIAL format uses HepG2, a human liver cell line, with measurements taken at 24 hours after chemical dosing in a 24-well plate. ATG_hRXRb_EcoTox2 is one of 29 assay components calculated in the ATG_EcoTox2 assay. It is designed to make measurements of mRNA induction, a form of inducible reporter, as detected with fluorescence intensity signals by Reverse transcription polymerase chain reaction (RT-PCR) and Capillary electrophoresis technology.The assay endpoint ATG_hRXRb_EcoTox2 was analyzed in the positive analysis fitting direction relative to DMSO as the negative control and baseline of activity. Using a type of inducible reporter, measures of mRNA for gain-of-signal activity can be used to understand the reporter gene at the transcription factor-level as they relate to the gene RXRb. Furthermore, this assay endpoint can be referred to as a primary readout, because this assay has produced multiple assay endpoints where this one serves a reporter gene function. To generalize the intended target to other relatable targets, this assay endpoint is annotated to the nuclear receptor intended target family, where the subfamily is non-steroidal.
# Human liver HepG2 cells are transiently transfected with multiple reporter transcription units (MRTUs) in 6-well plates using FuGene 6 reagent (Roche; 3 ml FuGene/1 mg DNA). The MRTU constructs are regulated by a cis-regulating element (promoter). Each RTU expresses a GAL4-UAS that regulates the transcription of a nearby target reporter gene sequence. A major difference between the CIS and TRANS system is that in CIS activities of endogenous TFs are measured, whereas the TRANS assay evaluates changes in activities of exogenous, chimeric NR-Gal4 proteins. […] At the end of 24 hour incubation, total RNA was isolated using TriZol reagent (Invitrogen). The isolated RNA is then reverse-transcribed using oligo(dT) primer and Mo-MLV reverse transcriptase (Invitrogen) with DNAse I (Ambion) treatment for 30 min. The one-tenth of the produced cDNA was amplified by PCR using Taq DNA polymerase (Invitrogen) and two reporter sequence-specific primers. The PCR products were fluorescently labeled by primer extension with 6-arboxyfluorescein (6-FAM) 5'-labeled reporter sequence-specific primer (2 min at 95 C, 20 s at 68 C and 10 min at 72 C) and these products were digested with 5U of HpaI (New England Biolabs) for 2h at 37 C. The fragments were purified using Qiaquick PCR columns (Qiagen), analyzed on an ABI 3130xL genetic analyzer (Applied Biosystems) with peak positions identified by using a set of X-rhodamine (ROX)-labeled MapMarker1000 molecular weight standards (BioVentures). The raw capillary electrophoresis data was processed using Attagraph software (Attagene).
# Sequence of human Retinoid X Receptor beta (RXRb), RXRB (gene 6257) (P28702 whole entry, looked up): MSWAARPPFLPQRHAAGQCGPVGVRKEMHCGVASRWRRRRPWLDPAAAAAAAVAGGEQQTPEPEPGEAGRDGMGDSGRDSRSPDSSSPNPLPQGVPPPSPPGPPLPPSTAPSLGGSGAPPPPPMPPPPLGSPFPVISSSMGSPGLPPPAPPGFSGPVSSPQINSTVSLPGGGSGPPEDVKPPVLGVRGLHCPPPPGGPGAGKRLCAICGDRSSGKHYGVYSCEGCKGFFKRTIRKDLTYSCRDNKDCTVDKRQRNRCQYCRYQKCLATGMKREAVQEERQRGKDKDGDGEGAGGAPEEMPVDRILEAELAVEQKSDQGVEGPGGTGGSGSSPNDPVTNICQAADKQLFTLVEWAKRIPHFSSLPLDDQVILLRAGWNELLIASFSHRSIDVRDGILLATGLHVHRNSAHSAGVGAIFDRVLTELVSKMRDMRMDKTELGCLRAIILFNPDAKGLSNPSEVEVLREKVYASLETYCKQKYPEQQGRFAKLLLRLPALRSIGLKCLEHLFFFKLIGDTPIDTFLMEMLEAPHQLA
SMILES,outcome,AC50
CC(C)OC(=O)C(C)(C)Oc1ccc(C(=O)c2ccc(Cl)cc2)cc1,inactive,
CC(C)(Oc1ccc(C2CC2(Cl)Cl)cc1)C(=O)O (centres undefined),inactive,
CC(c1cc2ccccc2s1)N(O)C(N)=O (centres undefined),inactive,
C[C@@H]1C[C@H]2[C@@H]3CCC4=CC(=O)C=C[C@]4(C)[C@@]3(F)[C@@H](O)C[C@]2(C)[C@@]1(O)C(=O)COP(=O)(O)O,inactive,
Cc1ccc(C)c(OCCCC(C)(C)C(=O)O)c1,,18.6 µM (active)
CC(C)(Oc1ccc(CCNC(=O)c2ccc(Cl)cc2)cc1)C(=O)O,inactive,
CN(CCOc1ccc(CC2SC(=O)NC2=O)cc1)c1ccccn1 (centres undefined),,13 µM (active)
CC(C)(Oc1ccc(Cl)cc1)C(=O)O,inactive,
C[C@]12C=CC(=O)C=C1CC[C@@H]1[C@@H]2C(=O)C[C@@]2(C)[C@H]1CC[C@]2(O)C(=O)CO,inactive,
